Records with an inconclusive call do not appear. Where a call stands in place of a potency, no number is given. Unmarked numbers belong to inactive results. Activity calls are given as the source filed them. Unless noted, calls come from the whole dose curve; as a rule, active = well fitted curve in the direction sought with a large enough effect in the repeat runs; inconclusive = weak or mixed curves; inactive = no such curve, though single readings can be large; an effect the other way counts as inactive or inconclusive.
Columns and labels:
[1] = target: Retinoic acid receptor RXR-alpha (Homo sapiens) (UniProt P19793); assay: qHTS assay to identify small molecule agonists of the RXR signaling pathway (AID 1159527; calls by dose curve; note: nearly all actives have a fitted effect of over 35% in size; note: potency is the fitted concentration of half-maximal effect)
How it was run: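 Read-out: beta-lactamase FRET ratio (405 nm excitation, 460 and 530 nm emission) after 2 hr substrate loading at room temperature. Cells were RXR-alpha-UAS-bla HEK 293T treated with compounds for 16 hr in 2% charcoal-stripped FBS medium.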

[2] = qHTS assay to identify small molecule agonists of the RXR signaling pathway - cell viability counter screen (AID 1159529); note: series mostly up to about 77 µM; nearly all actives have a fitted effect of over 50% in size
How it was run: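 HEK 293T RXRa-bla cells, 2% CS-FBS; 5 h settle; cpd 16 h 37 C, 5% CO2; CellTiter-Glo 30 min RT, luminescence. Tetraoctyl ammonium bromide as positive control.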

[3] = qHTS assay to identify small molecule antagonists of the retinoid acid receptor (RAR) signaling pathway - cell viability counter screen (AID 1159551); note: nearly all actives have a fitted effect of over 35% in size
How it was run: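 C3RL4 cells were seeded overnight at 37 C, then treated with compounds plus 1 uM (final) retinol for 6 h at 37 C. Viability was read as ATP by CellTiter-Glo luminescence after 30 min at room temperature.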

[4] = qHTS assay to identify small molecule antagonists of the retinoic acid receptor (RAR) signaling pathway (AID 1159552; note: nearly all actives have a fitted effect of over 50% in size)
How it was run: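 Cells of the C3RL4 line were seeded, incubated overnight, then dosed with compounds in DMSO followed immediately by retinol (1 uM final). Six hours later luciferase detection reagent went in; signal was measured after 30 min at RT.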

[5] = qHTS assay to identify small molecule agonists of the retinoic acid receptor (RAR) signaling pathway (AID 1159553)
How it was run: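 C3RL4 cells carrying a RARE luciferase reporter were plated overnight at 37 C, then exposed to compounds in DMSO for 6 hr at 37 C and 5% CO2. Luminescence was read 30 min after luciferase reagent addition at room temperature.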

[6] = qHTS assay to identify small molecule antagonists of the estrogen related receptor (ERR) signaling pathway from Tox21 library - cell viability counter screen (AID 1224834); note: nearly all actives have a fitted effect of over 30% in size
How it was run: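 ERR reporter cells were plated 6 h before compound addition, then exposed to test compounds in DMSO for 17.5 h at 37 C. Viability was read as CellTiter-Fluor fluorescence after a 30-minute incubation at 37 C.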

[7] = qHTS assay to identify small molecule agonists of the constitutive androstane receptor (CAR) signaling pathway - cell viability counter screen (AID 1224836); note: series mostly up to about 92 µM; nearly all actives have a fitted effect of over 45% in size
How it was run: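 HepG2-CYP2B6-hCAR, 2500 cells/well, 4 h pre-incubation; cpd 15 conc + PK11195 0.75 uM final; 23 h, 37 C/5% CO2; CellTiter-Fluor, fluorescence.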

[8] = qHTS assay to identify small molecule antagonists of the constitutive androstane receptor (CAR) signaling pathway - cell viability counter screen (AID 1224837); note: series mostly up to about 92 µM; nearly all actives have a fitted effect of over 45% in size
How it was run: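 HepG2 cells stably expressing hCAR and a CYP2B6-2.2kb reporter were plated and pre-incubated 4 hr at 37 C/5% CO2, then given compounds at 15 concentrations plus 50 nM CITCO (final). After 23 hr, viability was read by CellTiter-Fluor fluorescence.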

[9] = target: Nuclear receptor subfamily 1 group I member 3 (Homo sapiens) (UniProt Q14994); assay: qHTS assay to identify small molecule antagonists of the constitutive androstane receptor (CAR) signaling pathway (AID 1224838); note: nearly all actives have a fitted effect of over 40% in size
How it was run: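 HepG2 cells stably co-transfected with hCAR and a CYP2B6-2.2kb luciferase reporter were seeded 4 h before compound addition at 15 concentrations. Cells were stimulated with 50 nM CITCO (final) for 24 h at 37 C; luciferase luminescence was then read.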

[10] = target: Nuclear receptor subfamily 1 group I member 3 (Homo sapiens) (UniProt Q14994); assay: qHTS assay to identify small molecule agonists of the constitutive androstane receptor (CAR) signaling pathway (AID 1224839);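 note: HepG2 cells stably carrying human CAR and a CYP2B6 luciferase reporter; series mostly up to about 92 µM; nearly all actives have a fitted effect of over 15% in size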
How it was run: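 HepG2-CYP2B6-hCAR cells, 2500/well, 4 h pre-incubation; compounds 15 conc.; PK11195 0.75 uM final; 24 h, 37 C/5% CO2; ONE-Glo luciferase read.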

[11] = qHTS assay to identify small molecule antagonists of the estrogen related receptor signaling pathway with the pleiotropic PPARgamma coactivator (PGC) from Tox21 10K library - cell viability counter screen (AID 1224840; active = well fitted cell-killing curve with a large enough effect in the repeat runs, not every such curve was filed as active; note: nearly all actives have a fitted effect of over 40% in size)
How it was run: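 PGC/ERR cells were seeded at 2,000 cells/well and left 6 hours at 37 C/5% CO2 before pin-tool addition of compounds in DMSO. After 17.5 hours at 37 C, CellTiter-Fluor was added and fluorescence read 30 minutes later.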

[12] = qHTS assay to identify small molecule antagonists of the estrogen related receptor signaling pathway with the pleiotropic PPARgamma coactivator (PGC) from Tox21 10K library (AID 1224841; call rule not given here; note: series mostly up to about 92 µM; actives are mostly falling curves and most rising ones were filed inactive; nearly all actives have a fitted effect of over 50% in size)
How it was run: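 PGC/ERR reporter cells were seeded at 2,000 cells/well and held 6 hours at 37 C/5% CO2 before pin-tool addition of compounds in DMSO. After 18 hours at 37 C, One-Glo was added and luminescence read after 30 minutes at room temperature.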

[13] = qHTS assay to identify small molecule agonists of the estrogen related receptor signaling pathway with the pleiotropic PPARgamma coactivator (PGC) from Tox21 10K library (AID 1224842); note: nearly all actives have a fitted effect of over 15% in size
How it was run: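 PGC/ERR reporter cells (NTP line) were seeded 2,000 per well, rested 6 h at 37 C/5% CO2, then pin-dosed with compounds in DMSO for 18 h at 37 C; luciferase read by One-Glo luminescence after 30 min at room temperature.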

[14] = target: Luciferin 4-monooxygenase (Photinus pyralis) (UniProt P08659); assay: qHTS assay to identify small molecule inhibitors of firefly luciferase (AID 1224835); note: nearly all actives have a fitted effect of over 25% in size; note: potency is the fitted concentration of half-maximal effect
How it was run: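 Quantitative HTS format; KM concentrations of both substrates. Purified P. pyralis FLuc activity quantified from luminescence images.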

Chain of Nuclear receptor subfamily 1 group I member 3 (Homo sapiens) (Q14994 whole entry, looked up): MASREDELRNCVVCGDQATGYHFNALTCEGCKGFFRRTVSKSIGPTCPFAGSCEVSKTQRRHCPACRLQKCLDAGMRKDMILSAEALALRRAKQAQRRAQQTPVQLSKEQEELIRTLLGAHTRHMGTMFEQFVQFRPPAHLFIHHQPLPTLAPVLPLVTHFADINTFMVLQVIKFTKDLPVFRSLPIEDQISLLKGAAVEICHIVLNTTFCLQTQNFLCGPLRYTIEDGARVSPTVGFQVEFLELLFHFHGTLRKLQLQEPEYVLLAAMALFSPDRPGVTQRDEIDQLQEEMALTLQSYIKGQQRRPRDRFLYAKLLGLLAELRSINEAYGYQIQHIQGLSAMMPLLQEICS
Chain of Luciferin 4-monooxygenase (Photinus pyralis) (P08659 whole entry, looked up): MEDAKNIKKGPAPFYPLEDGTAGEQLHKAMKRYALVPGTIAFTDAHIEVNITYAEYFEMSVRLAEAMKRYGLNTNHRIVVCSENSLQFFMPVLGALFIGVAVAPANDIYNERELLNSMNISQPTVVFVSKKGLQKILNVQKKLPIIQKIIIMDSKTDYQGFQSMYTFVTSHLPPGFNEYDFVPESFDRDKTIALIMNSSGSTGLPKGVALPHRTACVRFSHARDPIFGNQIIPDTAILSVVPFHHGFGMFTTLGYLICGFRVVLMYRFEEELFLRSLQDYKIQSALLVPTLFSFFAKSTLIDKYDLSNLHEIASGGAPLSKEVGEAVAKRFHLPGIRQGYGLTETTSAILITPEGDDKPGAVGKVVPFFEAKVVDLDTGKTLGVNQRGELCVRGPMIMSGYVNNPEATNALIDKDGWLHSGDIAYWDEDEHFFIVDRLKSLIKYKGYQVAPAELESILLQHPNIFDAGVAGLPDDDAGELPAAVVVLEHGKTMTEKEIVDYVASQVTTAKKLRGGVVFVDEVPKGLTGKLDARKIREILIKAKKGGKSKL
Chain of Retinoic acid receptor RXR-alpha (Homo sapiens) (P19793 whole entry, looked up): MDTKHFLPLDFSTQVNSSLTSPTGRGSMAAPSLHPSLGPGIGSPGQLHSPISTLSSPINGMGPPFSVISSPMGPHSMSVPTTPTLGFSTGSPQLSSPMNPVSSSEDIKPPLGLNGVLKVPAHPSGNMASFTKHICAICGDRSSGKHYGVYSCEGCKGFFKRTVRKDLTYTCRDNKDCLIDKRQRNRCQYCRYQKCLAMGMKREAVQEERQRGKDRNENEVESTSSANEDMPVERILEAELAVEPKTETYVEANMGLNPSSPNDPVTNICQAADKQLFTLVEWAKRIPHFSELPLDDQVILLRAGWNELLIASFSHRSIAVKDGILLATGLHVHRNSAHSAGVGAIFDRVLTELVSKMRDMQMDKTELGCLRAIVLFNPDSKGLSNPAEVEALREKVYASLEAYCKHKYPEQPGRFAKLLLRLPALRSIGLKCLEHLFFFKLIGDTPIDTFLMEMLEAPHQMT

Structure (SMILES)	Potency [1]	Potency [2]	outcome [3]	Potency [4]	Potency [5]	Potency [6]	Potency [7]	Potency [8]	Potency [9]	Potency [10]	Potency [11]	Potency [12]	Potency [13]	Potency [14]
C=O	inactive	inactive	inactive	inactive	inactive	inactive	inactive	inactive	inactive	inactive	inactive	inactive	inactive	
O=C(Cl)c1cccc([N+](=O)[O-])c1	inactive	inactive	inactive	inactive	inactive	inactive	inactive	inactive		inactive	inactive	inactive	inactive	
CCOC(=O)C(Br)c1ccccc1 (centres undefined)	inactive	inactive	inactive	inactive	inactive	inactive	inactive	inactive	inactive	inactive	inactive			
O=C1CCCCCCCCCCC(=O)OCCO1	inactive	inactive	inactive		inactive	inactive	inactive	inactive	inactive	inactive	inactive			inactive
Cc1ccc(C)c(N)c1	inactive	inactive	inactive	inactive	inactive	inactive	inactive	inactive	inactive	inactive	inactive	inactive	inactive	
OCC(CBr)(CBr)CBr	inactive	inactive	inactive		inactive	inactive	inactive	inactive	inactive		inactive			70.7 µM (active)
O=C(C(Cl)Cl)N1CCOC12CCCCC2	inactive	inactive	inactive	inactive	inactive	inactive					inactive	inactive	inactive	inactive
CCCOCCC	inactive	inactive	inactive	inactive	inactive		inactive	inactive		inactive	inactive			inactive
CCCNC(C)C(=O)Nc1c(C)csc1C(=O)OC (centres undefined)	inactive	inactive	inactive	inactive	inactive	inactive	inactive	inactive		inactive	inactive	inactive	inactive	
C[C@@H](N)C(=O)O	inactive	inactive	inactive	inactive		inactive	inactive	inactive	inactive	inactive	inactive			
C=CCCC=C	inactive	inactive	inactive	inactive		inactive	inactive	inactive			inactive	inactive		inactive
CCN(CC)CC1CCCCN1CC(=O)N1c2ccccc2C(=O)Nc2cccnc21 (centres undefined)	inactive	inactive	inactive	inactive		inactive	inactive	inactive			inactive	inactive	inactive	inactive
O=C(O)c1cccc(Cl)c1Cl	inactive	inactive	inactive	inactive	inactive	inactive	inactive	inactive	inactive	inactive	inactive			
CC(=O)Nc1ccc(C)c(Cl)c1	inactive	inactive	inactive	inactive	inactive	inactive	inactive	inactive	inactive	inactive	inactive			
C=CCc1cc(OC)c(O)c(C(=O)NCCO)c1	inactive	inactive	inactive	inactive	inactive	inactive	inactive	inactive	inactive	inactive	inactive			
COC(=O)/C=C(/C)N	inactive	inactive	inactive	inactive	inactive	inactive	inactive	inactive	inactive	inactive	inactive	inactive	inactive	
CCCCCCCCOC(=O)CCCCCCCCC(=O)OCCCCCCCC	9.77 µM (active)	inactive	inactive		inactive	inactive	inactive	inactive		inactive	inactive	inactive	inactive	inactive
CO[Si](C)(C)OC	inactive	inactive	inactive	inactive	inactive	inactive	inactive	inactive		inactive	inactive	inactive	inactive	
Cc1c[nH]c(=S)[nH]c1=O	inactive	inactive	inactive	inactive		inactive	inactive	inactive		inactive	inactive			inactive
C1CCOC1	inactive	inactive	inactive	inactive	inactive	inactive	inactive	inactive			inactive	inactive	inactive	

Source: PubChem BioAssay (Tox21)
